Screening data (PubChem)
This is a sample that favours compounds with a hit; in the whole collection about 21% have one here.
IL-1B inflam inh – inhibitors of inflammasome signaling (IL-1 beta secretion). THP-1 LPS/ATP IL-1B secretion, AlphaLISA, 16 h; hits give low values. activity change, % at 57.5 µM. hit rate 4.7% among 360,000. AID 743279; in the data active means activity change below about -50%; inconclusive means mostly about -30% to -49%
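THP-1 cells pretreated 1 hr with compounds (up to 57.5 uM final), then stimulated with LPS (250 ng/mL final) plus ATP (1.25 mM final); secreted IL-1B measured by AlphaLISA after 16 hr, decreased signal indicating inhibition.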
TDP1 cell noCPT – qHTS for Inhibitors of human tyrosyl-DNA phosphodiesterase 1 (TDP1): qHTS in cells in absence of CPT. DT40 Tdp1-/- hTDP1 cells, no CPT, ATP luminescence, 48 h. Potency, µM (highest dose often 46.2 µM), actives largely listed as inhibitors. hit rate 15% among 420,000. AID 686978, 2013; further: nearly all actives have a fitted effect of over 55% in size
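Growth kinetics read by CellTiter-Glo luminescence after ≥48 hr at 37 °C. Cells: DT40 Tdp1-/- stably carrying human TDP1, 400 per well, compound exposure in the absence of CPT (DMSO vehicle).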
RORgamma inh – ROR gamma (mouse) transcription inhibition. P51450. Drosophila S2 Gal4-RORgamma UAS-luciferase reporter, 20 h. Potency, µM (highest dose often 53.6 µM), most hits filed as inhibitors. hit rate 5.4% among 310,000; further: nearly all actives have a fitted effect of over 60% in size
Target sequence (P51450 whole entry, looked up, the tested form may be a part): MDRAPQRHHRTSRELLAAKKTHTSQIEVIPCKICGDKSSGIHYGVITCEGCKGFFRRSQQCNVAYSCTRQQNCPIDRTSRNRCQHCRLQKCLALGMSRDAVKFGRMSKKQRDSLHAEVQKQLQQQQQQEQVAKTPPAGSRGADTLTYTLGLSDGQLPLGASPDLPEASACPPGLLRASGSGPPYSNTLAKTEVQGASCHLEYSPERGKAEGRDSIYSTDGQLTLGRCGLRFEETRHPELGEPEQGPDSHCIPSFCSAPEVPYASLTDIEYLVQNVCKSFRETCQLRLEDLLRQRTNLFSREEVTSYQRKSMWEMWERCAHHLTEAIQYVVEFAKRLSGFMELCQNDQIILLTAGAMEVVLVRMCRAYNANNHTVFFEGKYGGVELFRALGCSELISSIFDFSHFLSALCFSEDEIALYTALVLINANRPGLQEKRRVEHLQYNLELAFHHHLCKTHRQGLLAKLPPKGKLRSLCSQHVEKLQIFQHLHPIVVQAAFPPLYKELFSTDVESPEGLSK
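Schneider cells (Drosophila), stable Gal4 DBD–ROR gamma + UAS-luc; 1 hr cmpd preincubation; Cu2+ induction 700 uM final; 20 hr ambient; luminescence.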
VP16 counter – counter-screen for ROR gamma inhibitors: Gal4-VP16 reporter. AID 2546. Drosophila S2 Gal4-VP16 UAS-luciferase, luminescence, 20 h. Potency, µM (highest dose often 53.6 µM), usual class: inhibitors. hit rate 3.5% among 310,000;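 further: Gal4-VP16 expression switched on by copper sulfate through the metallothionein promoter; nearly all actives have a fitted effect of over 50% in size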
TDP1 cell CPT – DT40-hTDP1 cell growth loss with CPT; chicken DT40 Tdp1-/-;hTDP1 cells + 20 nM CPT, ATP luminescence, 48 h; Potency, µM (series often up to 46.2 µM), most hits filed as inhibitors; hit rate 12% among 420,000; AID 686979; further: nearly all actives have a fitted effect of over 55% in size
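Chicken DT40 Tdp1-/- cells complemented with human TDP1, 400 cells/well, exposed to compounds plus 20 nM camptothecin for at least 48 h at 37 C; viability read as ATP content by CellTiter-Glo luminescence.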
ELG1 repair inh – ELG1-dependent DNA repair inhibition; Potency, µM (doses to about 46.1 µM), actives largely listed as inhibitors; hit rate 2.3% among 330,000; HEK293T ELG1-luciferase reporter, luminescence, 16 h; DNA damage induced by 5-fluorouridine; further: nearly all actives have a fitted effect of over 55% in size
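Luminescence from the luciferase reporter, measured 30 min after ONE-Glo reagent at room temperature, was the read-out. Beforehand, 2,000 cells per well were exposed for 16 hr at 37 °C to 5-fluorouridine together with compound or vehicle.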
Hits are given with their value; - = inactive; ? = inconclusive; . = no result shown. Unless noted, the call rests on the fitted dose curve; in most records, active means well fitted curve in the direction sought with a large enough effect; inconclusive means small, poorly fitted or top-dose-only effect, or another doubt; inactive means no such curve, though single readings can be large; an effect the other way counts as inactive or inconclusive.

SMILES | IL-1B inflam inh | TDP1 cell noCPT | RORgamma inh | VP16 counter | TDP1 cell CPT | ELG1 repair inh
COc1ccc(-c2coc3cc4oc(=O)c5ccccc5c4cc23)cc1F | - | 0.65µM | - | - | 0.82µM | -
CC(C)(C)C(=O)NC(=S)Nc1ccc(C(F)(F)F)cc1 | - | ? | 4.5µM | ? | - | -
CC(=O)NC(c1ccc(F)c(F)c1)c1nc(-c2ccncc2)cs1 (stereo unspecified) | - | 14.6µM | . | . | 18.4µM | .
CCN(Cc1ccccc1)S(=O)(=O)c1ccc(C(=O)N(CCCN(C)C)c2nc3cc(C)cc(C)c3s2)cc1 | -100 | 12µM | . | . | 23µM | ?
COCCn1c(C)cc(O)c(C(c2ccc(OC)cc2)N2CCN(c3ccccc3)CC2)c1=O (stereo unspecified) | . | - | . | . | - | .
C=CCn1c(O)c(N=NC(=O)c2cccnc2)c2cc(Br)ccc21 | - | - | - | - | - | -
Cc1cc(C)c(NC(=O)Cn2c(=O)n(CCC(=O)NCc3ccccc3Cl)c(=O)c3sccc32)c(C)c1 | . | - | . | . | - | .
CN(CC(=O)Nc1ccc(F)c(F)c1F)C(=O)Cc1ccc(S(=O)(=O)N2CCOCC2)s1 | - | - | . | . | ? | .
O=c1c(O)c(-c2ccccc2)oc2cccc(O)c12 | . | ? | 4µM | 7.9µM | ? | .
CCOc1ccccc1C(=O)NC(C(=O)N(C)Cc1ccc2c(c1)OCO2)C(C)C (stereo unspecified) | - | ? | . | . | 18.4µM | -
Cc1ccc2oc(C(=O)Nc3cc(C)on3)c(C)c2c1 | - | 5.8µM | . | . | - | ?
COc1ccc(C(CNC(=O)c2oc3ccc(C)cc3c2C)N2CCOCC2)cc1 (stereo unspecified) | . | - | . | . | 23µM | .
Cc1ccc(S(=O)(=O)N2CCOCC2)cc1C(=O)NC1CCCC1 | - | - | - | - | - | -
COc1ccccc1NC(=O)c1cc2c(cc1Cl)N1CCCCCC1=NS2(=O)=O | - | - | . | . | - | -
COc1ccc(Nc2ncnc3sccc23)cc1 | - | ? | - | - | - | ?
COc1ccc(OC)c(C(c2nnnn2Cc2ccccc2)N2CCN(C)CC2)c1 (stereo unspecified) | - | - | - | - | - | -
COc1cc(OC)cc(OCC(O)Cn2cnc3cc(C)c(C)cc32)c1 (stereo unspecified) | - | 16.4µM | - | - | ? | ?
CC(C)NC(=O)C1(C)CN(S(C)(=O)=O)CC(=O)N1C1CCCCCC1 (stereo unspecified) | - | - | . | . | - | .
COc1ccc2nc(C)cc(SCC(=O)N/N=C/c3ccc(O)cc3O)c2c1 | ? | ? | 18µM | ? | ? | ?
Cc1ccc(C(=O)N2CCN(Cc3ccccc3)CC2)cc1S(=O)(=O)N1CCOCC1 | - | - | . | . | - | -
O=C(CCCn1c(=O)c2sccc2n(CC(=O)OCc2ccccc2)c1=O)NCc1ccco1 | - | ? | ? | - | - | ?
Cc1ccccc1CNC(=O)C(C)N(c1ccccc1)S(C)(=O)=O (stereo unspecified) | . | - | . | . | - | .
Cc1cccc(COC[C@H](Cc2ccccc2)N2CCN(C(=O)c3ccc(C(F)(F)F)cc3)CCC2=O)c1 | -67 | 18µM | . | . | ? | .
CCCCC[C@H](C)N1C[C@H](COCc2ccccc2)Oc2cc(N3CC[C@@H](O)C3)ccc2S1(=O)=O | - | ? | . | . | ? | .
O=C1CCC/C1=C\c1ccccc1 | - | - | - | - | - | -
SMILES | IL-1B inflam inh | TDP1 cell noCPT | RORgamma inh | VP16 counter | TDP1 cell CPT | ELG1 repair inh
Cn1c(=O)[nH]c(=O)c2c1nc(CN1CCN(c3cccc(Cl)c3)CC1)n2CCc1ccccc1 | - | ? | - | - | ? | ?
CCCCNC(=S)NNC(=O)CCn1cc(C)cn1 | - | - | 1.6µM | 6.3µM | - | -
Cc1ccc(-c2nnc(Nc3cccc(O)c3)c3ccccc23)cc1S(=O)(=O)NCC1CCCO1 (stereo unspecified) | . | 23µM | . | . | ? | .
CCOC(=O)C1(C)CCN1C(=O)c1ccc(OC)c(OC)c1 (stereo unspecified) | - | - | . | . | - | .
CCCC(Oc1ccc(Br)cc1)c1nc2c3cc(OC)c(OC)cc3nc(=S)n2[nH]1 (stereo unspecified) | - | ? | 1.3µM | 3.5µM | ? | -
Cc1ccc(-n2cnc(N)c2C(=O)c2cccc([N+](=O)[O-])c2)cc1 | . | 29µM | - | - | ? | ?
COC(=O)c1scc(S(=O)(=O)C(C)C)c1N/N=C(\C#N)C(=O)c1ccc(Cl)cc1 | - | 23µM | - | ? | ? | 13µM
